Experimental data taken from the supplement of paper PMC6518042.

Test system: Pectobacterium parmentieri SCC3193
Assay: DuctApe activity index (growth/respiration on compound as sole nutrient source, blank-subtracted) (activity index (0-3)); higher = stronger utilization of the compound, active = 3 or more
Conditions: nutrient role (plate category): carbon
Method: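 Biolog Phenotype Microarray plates PM1, PM2A (carbon), PM3 (nitrogen) and PM4 (phosphorus/sulfur) inoculated with P. parmentieri SCC3193 in M9-C minimal salts medium with Biolog dye A, and read in the OmniLog for 46 h. Each well was tested in triplicate and the experiment was run twice. DuctApe computed a blank-subtracted activity index (AV, 0-3) from the mean curves; growth is positive at AV >= 3 and negative at AV <= 2.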

DuctApe activity index, inactive:
OCC1(O)OC[C@H](O)[C@@H](O)[C@@H]1O (stereo partly drawn) [L-Sorbose] 0
O=C(O)C(=O)O [Oxalic acid] 0
CC1OC(O)C(O)C(O)C1O [L-Fucose] 0
NCCO [2-Aminoethanol] 0
O=C(O)CC(CC(=O)O)C(=O)O [Tricarballylic acid] 0
O=C(O)[C@H]1OC(O)[C@H](O)[C@@H](O)[C@@H]1O (stereo partly drawn) [D-Glucuronic acid] 0
C=C(CC(=O)O)C(=O)O [Itaconic acid] 0
NCC(=O)N1CCC[C@H]1C(=O)O 0
OC[C@H]1O[C@@H]2O[C@H]3[C@H](O)[C@@H](O)[C@@H](O[C@H]4[C@H](O)[C@@H](O)[C@@H](O[C@H]5[C@H](O)[C@@H](O)[C@@H](O[C@H]6[C@H](O)[C@@H](O)[C@@H](O[C@H]7[C@H](O)[C@@H](O)[C@@H](O[C@H]8[C@H](O)[C@@H](O)[C@@H](O[C@H]1[C@H](O)[C@H]2O)O[C@@H]8CO)O[C@@H]7CO)O[C@@H]6CO)O[C@@H]5CO)O[C@@H]4CO)O[C@@H]3CO [b-Cyclodextrin] 0
C[C@H](O)[C@@H](N)C(=O)O [D-Threonine] 0
O=C(CO)[C@@H](O)[C@H](O)[C@H](O)CO[C@H]1O[C@H](CO)[C@@H](O)[C@H](O)[C@H]1O [Palatinose] 0
NCC(=O)N[C@@H](CC(=O)O)C(=O)O 0
O=C(O)CO [Glycolic acid] 0
OC1OC[C@@H](O)[C@@H](O)[C@@H]1O (stereo partly drawn) [D-Arabinose] 1

DuctApe activity index, active:
O=C1O[C@@H]([C@H](O)CO)[C@H](O)[C@H]1O [D-Galactonic acid-g-Lactone] 3
O=C(O)[C@@H](O)[C@@H](O)[C@H](O)[C@@H](O)C(=O)O [D-Saccharic acid] 3
O[C@@H]1[C@@H](O)[C@@H](O)CO[C@H]1O [L-Arabinose] 3
OCC1OC(O)(CO)C(O)C1O [D-Fructose] 3
O=C(O)/C=C/C(=O)O [Fumaric acid] 3
